Laboratory results published in PubChem BioAssay (NCATS).
Records with an inconclusive call do not appear. Activity calls are given as the source filed them. Calls follow the shape of the dose curve; as a rule, active = well fitted inhibition curve with a large enough effect; inconclusive = small, poorly fitted or top-dose-only effect; inactive = no such curve, though single readings can be large or run the other way.

test: qHTS for inhibitors of ER calcium dysfunction: SERCaMP assay screened against the NCATS CANVASS Library (AID 1347393); details: SH-SY5Y GLuc-SERCaMP secretion, thapsigargin, luminescence; series mostly up to 76.6 µM; activity change, negative = inhibition: at the top concentration; also: nearly all actives have a fitted effect of over 40% in size;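 as to activity change, negative = inhibition: lower secreted reporter signal means inhibitor of ER calcium depletion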
Summary of the method: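 SH-SY5Y GLuc-SERCaMP, 1000 cells/well, 4 h attach; cpd 16 h, 37C/5% CO2; thapsigargin (added as 6x 600 nM) 4 h; coelenterazine; luminescence. Reduced reporter release = ER Ca stabilization.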
% is scaled to controls: 0 for no effect and ±100 for the full control effect; potency is read from the fitted curve at half-maximal effect.

Row | SMILES | activity change, negative = inhibition | Potency
1 | CCC(=O)CCCCC[C@@H]1NC(=O)[C@H]2CCCCN2C(=O)[C@H](C(C)C)NC(=O)[C@H](Cc2cn(OC)c3ccccc23)NC1=O | 445% (inactive) | 
2 | C/C(=C\[C@H](C)C(=O)CCCC1CC(=O)NC(=O)C1)[C@@H]1OC(=O)/C=C/CC/C=C/[C@H](O)[C@@H](O)[C@@H]1C | 68.2% (inactive) | 
3 | C/C=C(/C)c1c(Cl)c(O)c(C)c2c1Oc1c(Cl)c(O)c(Cl)c(C)c1C(=O)O2 | 24.1% (inactive) | 
4 | C=CC(CCCCC)C1C(=O)NC(=O)C1C(=O)C1C(/C=C/C)C=CC2CC(C(=O)O)CC(C)C21 (configuration not stated) | 5.84% (inactive) | 
5 | C=C1CC[C@@H](O[C@H]2C[C@@](O)([C@H](C)NC(=O)c3[nH]c(C)c(Cl)c3Cl)[C@H](O)[C@@H](C)O2)[C@@H]2C=C[C@H](C)C(/C(O)=C3/C(=O)[C@H](C(C)C)N([C@@H]4O[C@H](C)[C@H](OC(N)=O)[C@H](OC(C)=O)[C@@H]4OC)C3=O)[C@@H]12 (some centres not stated) | -22.2% (inactive) | 
6 | O=c1cc(-c2ccc(O)c(O)c2)oc2cc(O[C@@H]3O[C@H](CO)[C@@H](O)[C@H](O)[C@H]3O)cc(O)c12 |  | 38.4 µM (active)
7 | C[n+]1cc2cc(C(N)=O)[nH]c3c(=N)c(Cl)c(N)c1c23 | -6.52% (inactive) | 
8 | C/C1=C/[C@@H](C)[C@H](O)[C@@H](O)/C=C/CC/C=C/C(=O)O[C@@H]1[C@H](C)C(=O)CCCC1CC(=O)NC(=O)C1 | 36.1% (inactive) | 
9 | COc1ccc2[nH]c3c(c2c1)CCN1C[C@H]2C[C@@H](OC(=O)c4cc(OC)c(OC)c(OC)c4)[C@H](OC)[C@@H](OC)[C@H]2C[C@H]31 |  | 6.09 µM (active)
10 | CC(C)=CC[C@H]1C[C@@]2(CC=C(C)C)C(=O)[C@](CC=C(C)C)(C(=O)C(C(=O)c3ccccc3)=C2O)C1(C)C |  | 30.5 µM (active)
11 | C[C@]12CC[C@]3(C1)[C@H](CC2=O)C[C@@H](OC(=O)c1ccccc1)[C@H]1[C@](C)(C(=O)O)CCC[C@@]13C | 6.02% (inactive) | 
12 | CC(=O)O[C@H]1c2ccccc2-c2c3c(cc4c2[C@@H]1N(C(C)=O)CC4)OCO3 |  | 34.3 µM (active)
13 | C[C@H]1C=C[C@H]2CCCC[C@@H]2[C@H]1C(=O)[C@H]1CC2=C(C(=O)O)CCN2C1=O |  | 19.3 µM (active)
14 | C/C(=C\[C@H](C)C(=O)/C=C/CC1CC(=O)NC(=O)C1)[C@@H]1OC(=O)/C=C/CC/C=C/C[C@@H](O)[C@@H]1C | 86.5% (inactive) | 
15 | C/C=C1/CN2C3CC1C1C=CC(=O)N4c5ccccc5[C@@]3(C[C@@H]2C2=C[C@H]3C5CC6N(CC[C@@]67c6ccccc6N(C2=O)[C@@H]37)C/C5=C/C)[C@H]14 (some centres not stated) |  | 0.216 µM (active)
16 | Oc1ccc(C2Oc3cc(O)c4c(c3[C@@H]2c2cc(O)cc(O)c2)[C@H]2C(c3ccc(O)cc3)c3c(O)cc5c(c3[C@H]2C4c2ccc(O)cc2)[C@H](c2cc(O)cc(O)c2)C(c2ccc(O)cc2)O5)cc1 (some centres not stated) | -11.4% (inactive) | 
17 | COc1cc(/C=C/C(=O)OC[C@@H](Cc2ccc(O)c(OC)c2)[C@@H](COC(=O)/C=C/c2ccc(O)c(OC)c2)Cc2ccc(O)c(OC)c2)ccc1O |  | 3.43 µM (active)
18 | C=CC(CCCCC)C1C(=O)NC(=O)C1C(=O)C1C2C(C)CC(C(=O)O)CC2CC1(O)C(=O)/C=C/C (configuration not stated) | -39.2% (inactive) | 
19 | C[C@]12CCC[C@](C)(C(=O)O)[C@@H]1CC[C@@]1(C)c3cocc3CC[C@H]21 | -18.4% (inactive) | 
20 | CC(C)C[C@@H]1c2c(O)c(C=O)c(O)c(C=O)c2O[C@]2(C)C=C[C@@H](C(C)C)C[C@H]12 | -20.5% (inactive) | 
21 | COc1cc2c(c(O)c1O)C(=O)c1c(coc1C)C2=O | -48.9% (inactive) | 
22 | C/C=C/C1C=CC2CC(C)CC(C)C2C1C(=O)CC(=O)NC(CO)C/C=C/CCCCC (configuration not stated) |  | 6.09 µM (active)
